Results as given in PubChem BioAssay (NCI).
Compounds without any hit were thinned out: in the full panel of roughly 83,000, 20% have a hit.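 In brief: 96-well plates, 48 h treatment, single concentration, percent growth endpoint.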 A number with no mark means an inactive call. Active and inactive are the calls of the source. Rule for the calls: active = growth percent below 10; inactive = the rest.

Assays:
Test in all cases: NCI-60 one-dose screen, 48 h (100 = growth as untreated, 0 = no growth, -100 = all killed)
Conditions in all cases: 10 µM unless noted
HCT-15 colon = tested on: HCT-15 colon
HT29 colon = tested on: HT29 colon
SNB-75 CNS = tested on: SNB-75 CNS
SNB-19 CNS = tested on: SNB-19 CNS
U251 CNS = tested on: U251 CNS
PC-3 prostate = tested on: PC-3 prostate
SK-MEL-5 melanoma = tested on: SK-MEL-5 melanoma
UACC-62 melanoma = tested on: UACC-62 melanoma
LOX IMVI melanoma = tested on: LOX IMVI melanoma
SK-MEL-28 melanoma = tested on: SK-MEL-28 melanoma
SK-MEL-2 melanoma = tested on: SK-MEL-2 melanoma
EKVX NSCLC = tested on: EKVX NSCLC
SN12C renal = tested on: SN12C renal
UO-31 renal = tested on: UO-31 renal
TK-10 renal = tested on: TK-10 renal
ACHN renal = tested on: ACHN renal
CAKI-1 renal = tested on: CAKI-1 renal
A498 renal = tested on: A498 renal
CCRF-CEM leukemia = tested on: CCRF-CEM leukemia
MOLT-4 leukemia = tested on: MOLT-4 leukemia

Row | Compound | growth (HCT-15 colon) | growth (HT29 colon) | growth (SNB-75 CNS) | growth (SNB-19 CNS) | growth (U251 CNS) | growth (PC-3 prostate) | growth (SK-MEL-5 melanoma) | growth (UACC-62 melanoma) | growth (LOX IMVI melanoma) | growth (SK-MEL-28 melanoma) | growth (SK-MEL-2 melanoma) | growth (EKVX NSCLC) | growth (SN12C renal) | growth (UO-31 renal) | growth (TK-10 renal) | growth (ACHN renal) | growth (CAKI-1 renal) | growth (A498 renal) | growth (CCRF-CEM leukemia) | growth (MOLT-4 leukemia)
1 | C#Cc1cccc(Oc2ccc(NC(=O)CCl)cc2)c1 | -29.8% [8.25 µM] (active) | 34.5% [8.25 µM] | 58.2% [8.25 µM] | 54.2% [8.25 µM] | 32.9% [8.25 µM] | 61.7% [8.25 µM] | 6.75% [8.25 µM] (active) | 26% [8.25 µM] | -27.1% [8.25 µM] (active) | 91.8% [8.25 µM] | 61.8% [8.25 µM] | 82.3% [8.25 µM] | 37.6% [8.25 µM] | 52.8% [8.25 µM] | 93% [8.25 µM] | 70.1% [8.25 µM] | 36.9% [8.25 µM] | 102% [8.25 µM] | 2.35% [8.25 µM] (active) | 0.835% [8.25 µM] (active)
2 | C=C1C(=O)O[C@H]2[C@H]1CC/C(COC(=O)c1cc3cc(F)ccc3[nH]1)=C\CC[C@@]1(C)O[C@@H]21 | -59.8% (active) | -53.6% (active) | -35.3% (active) | -10.2% (active) | -86% (active) | -75.2% (active) | -94.5% (active) | -71.9% (active) | -87.2% (active) | -77.4% (active) | -69% (active) | -78.1% (active) | -42% (active) | -88.1% (active) | -94.9% (active) | -88.5% (active) | -90.8% (active) | -40.2% (active) | -31.9% (active) | -16.2% (active)
3 | CCN=C1C=CC(=C(c2ccc(N(C)C)cc2)c2ccc(N(C)C)cc2)c2ccccc21 | -7.99% (active) | -18.7% (active) | -17.3% (active) | 14.8% | -3.23% (active) | -4.82% (active) | -95.5% (active) | -38% (active) | -10.8% (active) | -18.5% (active) | -39.5% (active) | -6.63% (active) | -22.2% (active) | -42.9% (active) | -3.47% (active) | -9.84% (active) | 0.419% (active) | 13.3% | 9.37% (active) | 9.89% (active)
4 | CCOC(=O)CSc1nc2sc3c(c2c(=O)n1-c1ccc([N+](=O)[O-])cc1)CCCCC3 | 85.1% | 78.6% | 11% | 78.8% | 53.5% | 73.2% | 88.7% | 74.9% | 79.6% | 84.1% | 90.9% | 82.8% | 84.3% | 71.4% | 84.7% | 52.8% | 51.2% | 85.3% | 89% | 97%
5 | CN1C(=O)N(C)C2C1NC(=S)N2/N=C/C=C/c1ccccc1[N+](=O)[O-] (stereo not given) | 29% | 2.85% (active) | -5.19% (active) | 37% | 20.2% | 17.3% | 11.8% | 26.4% | 31.6% | 56.7% | 17% | 43.6% | 31.4% | 44.6% | 42.8% | 30.7% | 23% | 10.8% | 7.73% (active) | 27.8%
6 | COc1ncc2cc1NS(=O)(=O)c1cccc(c1)C(=O)NCC1=CC=C(S1)c1ncnc3c1SC2=C3C | -18.2% (active) | 4.55% (active) | -12.9% (active) | 11.5% | -10.2% (active) | -24.8% (active) | -38.2% (active) | -46.7% (active) | -32.1% (active) | -62.2% (active) | -33.2% (active) | -15.6% (active) | 5.73% (active) | -12.9% (active) | -6.51% (active) | -13.7% (active) | -26.1% (active) | -67.2% (active) | -0.78% (active) | -20.2% (active)
7 | O=C(Cn1nnc([N+](=O)[O-])n1)c1ccccc1 | 80.5% | 66.4% | 67.9% | 116% | 106% | 79.8% | 84.1% | 68.8% | 59.6% | 110% | 73.3% | 100% | 102% | 85.1% | 92% | 107% | 77.7% | 48.6% | 58.6% | 95.3%
8 | O=C(N/N=C/c1ccc(O)cc1O)c1ccc(Nc2ccnc(C(F)(F)F)c2)cc1 | 39.7% | 58.6% | 62.2% | 32% | 24.6% | 50.2% | 20.7% | 11.7% | 12.9% | 60.7% | 73.3% | 41.4% | 38.5% | 46.1% | 63.3% | 37.9% | 34.9% | 74.7% | 29.1% | 73.7%
9 | COC(=O)Cc1nc(C#N)c(N(C)C)o1 | 99.4% | 106% | 78.5% | 96.1% | 98.8% | 99.4% | 102% | 87.6% | 97.7% | 104% | 89.4% | 116% | 90.3% | 82.4% | 93.3% | 101% | 97.2% | 125% | 92.9% | 97.6%
10 | COc1cccc(OC)c1Oc1c(-c2nc3ccccc3s2)c(C)nn1-c1ccccc1 | 51.7% | 71.2% | 74.8% | 92.7% | 84.8% | 51.1% | 73.7% | 56.2% | 62.9% | 106% | 90.6% | 71.9% | 82.6% | 49.5% | 94.7% | 72.8% | 44.9% | 82.3% | 62.9% | 51.2%
11 | CCCCCCCCCCCCCCCCCCOc1ccccc1CC(=O)OCC[N+]1(C)CCOCC1 | 90% | 47.9% | 19.7% | 54.4% | 30.1% | 41.1% | 79.8% | 60.8% | 55.9% | 85.7% | 91.5% | 86.7% | 31.4% | 67.9% | 43.5% | 89.6% | 49.1% | 64.1% | 30.1% | 46.9%
12 | Cc1ccc(-c2csc(NC(=O)N3CCN(c4cc5c(cc4F)c(=O)c(C(=O)O)cn5C4CC4)CC3)n2)cc1 | 9.36% (active) | 4.65% (active) | 31.5% | 26.9% | 15.4% | 7.37% (active) | -75.2% (active) | 3.86% (active) | 2.73% (active) | 35% | -26.3% (active) | 20.4% | 15.5% | 8.87% (active) | 26.1% | 5.91% (active) | 22.2% | 2.51% (active) | 12.9% | 3.49% (active)
13 | COc1ccc2nc(Cl)c(/C=C/C(=O)c3ccc(NC(=O)CSc4nnc(-c5ccc(Cl)c(Cl)c5)n4-c4ccccc4)cc3)cc2c1 | 105% | 90.1% | 84.1% | 91.3% | 87.4% | 72.5% | 94.5% | 86.2% | 97.6% | 107% | 87.6% | 93.2% | 88.2% | 79.3% | 100% | 103% | 77.6% | 87% | 90.8% | 86.4%
14 | CCOC(=O)c1c(C)nc2c(c1N)CC(=O)N2Cc1cc(OC)c(OC)c(OC)c1 | 28.5% | 8.37% (active) | 53.9% | 66.1% | 38.3% | 52.4% | 23% | 51% | 48.5% | 73.6% | 27% | 51.6% | 74% | 62.2% | 54.8% | 64.9% | 50.6% | 35.8% | 78.2% | 52.1%
